From PubChem BioAssay AID1159580 (chemical genetic matrix, 2015)
About 2,000 (36%) of roughly 5,500 compounds were called active. Inconclusive results (about 18%) are left out. Rule as the data show it: active = normalized growth mostly below about 0.91 (no sharp cut-off); inconclusive = no clear call, values can overlap the other calls; inactive = mostly above about 0.92. Some of the results follow.

Assay: chemical genetic growth profiling, strain panel (AID 1159580);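 also: tested at 20 µM; growth read once vehicle control cultures reached saturation at 30 °C; 1 = growth at the plate median or of vehicle wells; lower values mean less growth of the strain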
Settings: growth OD

Measured: normalized growth

CCCCC(CC)CN=C(N)NC(N)=NCCCCCCN=C(N)NC(N)=NCC(CC)CCCC (centres undefined)
active: S. cerevisiae deletion strains, locus YKL009W, strain mrt4, hits give low values 0.0745 | S. cerevisiae deletion strains, locus YKL068W, hits give low values 0.0576 | S. cerevisiae deletion strains, locus YKL085W, strain MDH1 (second series), hits give low values 0.0564 | S. cerevisiae deletion strains, locus YKL085W, strain MDH1, hits give low values 0.0564 | S. cerevisiae deletion strains, locus YKL160W, strain elf1, hits give low values 0.0635 | S. cerevisiae deletion strains, locus YKL190W, strain CNB1, hits give low values 0.05 | S. cerevisiae deletion strains, locus YKR001C, strain vps1, hits give low values 0.0639 | S. cerevisiae deletion strains, locus YKR026C, strain gcn3, hits give low values 0.0659 | S. cerevisiae deletion strains, locus YKR091W, strain srl3, hits give low values 0.0594 | S. cerevisiae deletion strains, locus YLL001W, strain dnm1, hits give low values 0.0606 | S. cerevisiae deletion strains, locus YLL026W, hits give low values 0.0577 | S. cerevisiae deletion strains, locus YLL041C, strain sdh2, hits give low values 0.0581 | S. cerevisiae deletion strains, locus YLR027C, strain aat2, hits give low values 0.0557 | S. cerevisiae deletion strains, locus YLR039C, strain RIC1, hits give low values 0.0876 | S. cerevisiae deletion strains, locus YLR058C, strain SHM2, hits give low values 0.0571 | S. cerevisiae deletion strains, locus YLR102C, strain apc9, hits give low values 0.0596 | S. cerevisiae deletion strains, locus YLR113W, strain HOG1, hits give low values 0.113 | S. cerevisiae deletion strains, locus YLR221C, strain rsa3, hits give low values 0.0636 | S. cerevisiae deletion strains, locus YLR258W, strain gsy2, hits give low values 0.0577 | S. cerevisiae deletion strains, locus YLR262C, strain YPT6 (second series), hits give low values 0.0725 | S. cerevisiae deletion strains, locus YLR262C, strain YPT6, hits give low values 0.104 | S. cerevisiae deletion strains, locus YLR268W, strain sec22, hits give low values 0.0602 | S. cerevisiae deletion strains, locus YLR320W, strain mms22, hits give low values 0.0987 | S. cerevisiae deletion strains, locus YLR330W, strain CHS5, hits give low values 0.0561 | S. cerevisiae deletion strains, locus YLR342W, strain FKS1 (second series), hits give low values 0.0721 | S. cerevisiae deletion strains, locus YLR342W, strain FKS1, hits give low values 0.0635 | S. cerevisiae deletion strains, locus YLR357W, strain rsc2, hits give low values 0.127 | S. cerevisiae deletion strains, locus YLR370C, strain arc18, hits give low values 0.0632 | S. cerevisiae deletion strains, locus YLR371W, strain rom2, hits give low values 0.0612 | S. cerevisiae deletion strains, locus YLR384C, strain iki3, hits give low values 0.0589 | S. cerevisiae deletion strains, locus YLR418C, strain cdc73, hits give low values 0.0906 | S. cerevisiae deletion strains, locus YML016C, strain PPZ1, hits give low values 0.0539 | S. cerevisiae deletion strains, locus YML032C, strain rad52, hits give low values 0.0626 | S. cerevisiae deletion strains, locus YML120C, strain ndi1, hits give low values 0.0582 | S. cerevisiae deletion strains, locus YML124C, strain tub3, hits give low values 0.058 | S. cerevisiae deletion strains, locus YMR058W, strain fet3, hits give low values 0.0606 | S. cerevisiae deletion strains, locus YMR078C, strain ctf18, hits give low values 0.0695 | S. cerevisiae deletion strains, locus YMR125W, strain sto1, hits give low values 0.0772 | S. cerevisiae deletion strains, locus YMR129W, hits give low values 0.0584 | S. cerevisiae deletion strains, locus YMR205C, strain PFK2, hits give low values 0.0839 | S. cerevisiae deletion strains, locus YMR223W, strain ubp8, hits give low values 0.0589 | S. cerevisiae deletion strains, locus YMR231W, strain pep5, hits give low values 0.0657 | S. cerevisiae deletion strains, locus YMR263W, strain SAP30, hits give low values 0.0593 | S. cerevisiae deletion strains, locus YMR307W, strain GAS1, hits give low values 0.118 | S. cerevisiae deletion strains, locus YNL067W, strain RPL9B, hits give low values 0.051 | S. cerevisiae deletion strains, locus YNL071W, strain lat1, hits give low values 0.0619 | S. cerevisiae deletion strains, locus YNL128W, strain TEP1, hits give low values 0.0666 | S. cerevisiae deletion strains, locus YNL183C, strain NPR1, hits give low values -0.00134 | S. cerevisiae deletion strains, locus YNL209W, strain ssb2, hits give low values 0.0592 | S. cerevisiae deletion strains, locus YNL233W, strain BNI4, hits give low values 0.06 | S. cerevisiae deletion strains, locus YNL248C, strain rpa49, hits give low values 0.0743 | S. cerevisiae deletion strains, locus YNL250W, strain rad50, hits give low values 0.0631 | S. cerevisiae deletion strains, locus YNL271C, strain bni1, hits give low values 0.0667 | S. cerevisiae deletion strains, locus YNL298W, strain CLA4, hits give low values 0.0608 | S. cerevisiae deletion strains, locus YNL307C, strain MCK1, hits give low values 0.0671 | S. cerevisiae deletion strains, locus YNL322C, strain KRE1 (second series), hits give low values 0.0646 | S. cerevisiae deletion strains, locus YNL322C, strain KRE1, hits give low values 0.05 | S. cerevisiae deletion strains, locus YNR049C, strain mso1, hits give low values 0.058 | S. cerevisiae deletion strains, locus YNR052C, strain pop2, hits give low values 0.0629 | S. cerevisiae deletion strains, locus YOL006C, strain TOP1, hits give low values 0.124 | S. cerevisiae deletion strains, locus YOL012C, strain htz1 0.144 | S. cerevisiae deletion strains, locus YOL147C, strain pex11, hits give low values 0.058 | S. cerevisiae deletion strains, locus YOR001W, strain rrp6, hits give low values 0.0671 | S. cerevisiae deletion strains, locus YOR061W, strain CKA2, hits give low values 0.0521 | S. cerevisiae deletion strains, locus YOR069W, strain VPS5, hits give low values 0.0535 | S. cerevisiae deletion strains, locus YOR070C, strain gyp1, hits give low values 0.0584 | S. cerevisiae deletion strains, locus YOR080W, strain dia2, hits give low values 0.0635 | S. cerevisiae deletion strains, locus YOR083W, strain WHI5, hits give low values 0.0619 | S. cerevisiae deletion strains, locus YOR106W, strain vam3, hits give low values 0.0658 | S. cerevisiae deletion strains, locus YOR136W, strain idh2, hits give low values 0.0692 | S. cerevisiae deletion strains, locus YOR144C, strain elg1, hits give low values 0.0567 | S. cerevisiae deletion strains, locus YOR184W, strain ser1, hits give low values 0.0701 | S. cerevisiae deletion strains, locus YOR231W, strain MKK1, hits give low values 0.0983 | S. cerevisiae deletion strains, locus YOR265W, strain rbl2, hits give low values 0.0559 | S. cerevisiae deletion strains, locus YOR270C, strain vph1, hits give low values 0.0983 | S. cerevisiae deletion strains, locus YOR290C, strain snf2, hits give low values 0.0664 | S. cerevisiae deletion strains, locus YOR316C, strain cot1, hits give low values 0.0588 | S. cerevisiae deletion strains, locus YPL051W, strain arl3, hits give low values 0.0606 | S. cerevisiae deletion strains, locus YPL055C, strain LGE1, hits give low values 0.0672 | S. cerevisiae deletion strains, locus YPL078C, strain atp4, hits give low values 0.0617 | S. cerevisiae deletion strains, locus YPL106C, strain sse1, hits give low values 0.0996 | S. cerevisiae deletion strains, locus YPL240C, strain hsp82, hits give low values 0.0572 | S. cerevisiae deletion strains, locus YPL256C, strain CLN2, hits give low values 0.111 | S. cerevisiae deletion strains, locus YPR119W, strain clb2, hits give low values 0.0609 | S. cerevisiae deletion strains, locus YPR141C, strain kar3, hits give low values 0.0639 | S. cerevisiae deletion strains, locus YPR163C, strain tif3, hits give low values 0.0715 | S. cerevisiae deletion strains, locus YPR167C, strain met16, hits give low values 0.0622 | S. cerevisiae deletion strains, strain wtn01, hits give low values 0.0578 | S. cerevisiae strains, strain wild type, hits give low values 0.0505
